This note sets out measurements from PubChem BioAssay (EPA / NIEHS).

Records with an inconclusive call do not appear. Active and inactive are the calls of the source. Rule for the calls: active = hit-call score of the fitted dose curve at least 0.9, where 1 is the maximum; inconclusive = response in the unintended direction; inactive = score below 0.9.

Estrogen receptor (Homo sapiens), sequence (P03372 whole entry, looked up): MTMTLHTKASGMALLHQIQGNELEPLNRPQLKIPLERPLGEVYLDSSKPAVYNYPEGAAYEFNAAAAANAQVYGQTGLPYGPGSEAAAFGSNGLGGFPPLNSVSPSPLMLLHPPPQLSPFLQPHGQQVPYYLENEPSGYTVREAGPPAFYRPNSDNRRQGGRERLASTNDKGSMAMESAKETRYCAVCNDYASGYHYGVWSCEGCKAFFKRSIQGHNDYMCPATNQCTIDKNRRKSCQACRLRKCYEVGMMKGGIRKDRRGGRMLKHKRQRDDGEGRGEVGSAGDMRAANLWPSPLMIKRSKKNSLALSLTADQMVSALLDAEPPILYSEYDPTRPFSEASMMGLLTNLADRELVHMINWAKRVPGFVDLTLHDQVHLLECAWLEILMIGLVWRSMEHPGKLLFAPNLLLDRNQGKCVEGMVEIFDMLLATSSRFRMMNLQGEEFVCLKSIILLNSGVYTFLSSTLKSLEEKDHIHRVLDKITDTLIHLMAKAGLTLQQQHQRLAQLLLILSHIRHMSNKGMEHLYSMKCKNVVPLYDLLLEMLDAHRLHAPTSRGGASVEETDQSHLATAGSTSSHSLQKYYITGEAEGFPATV

This experiment concerns the target Estrogen receptor (Homo sapiens) (UniProt P03372). Kind of experiment: NVS_NR_hER: NovaScreen (NVS) Nuclear Receptor Binding Assay for human Estrogen Receptor (ER) (AID 2283348). An outline of the steps:
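Radiodetection of ligand displacement in a lysate-based, cell-free format using MCF7 extracts, read at 18 hours. Duplicate 25 uM primary testing, then concentration series for actives.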
Consider `O=C(NC(=O)c1c(F)cccc1F)Nc1cc(Cl)c(Oc2ncc(C(F)(F)F)cc2Cl)c(Cl)c1`, for which the outcome was inactive.

For `O=[N+]([O-])c1c2ccccc2cc2ccccc12`, the result was inactive. Then `Cc1cc(SCc2sc(-c3ccc(C(F)(F)F)c(F)c3)nc2C)ccc1OCC(=O)O`, with “inactive”. Then `CCCCC(CC)C(=O)Cl` (configuration not stated), with “inactive”; and `O=C(Cl)OCCOCCOC(=O)Cl`, with “inactive”; and `CC(C)(C)c1cc([N+](=O)[O-])cc(C(C)(C)C)c1O`, with “inactive”. Take `CCCCCCCCCCCCBr`: the outcome was inactive. Then `Oc1ccc(Cc2ccc(O)cc2)cc1`, with “inactive”; and `CCC[CH2][Sn]([Cl])([Cl])[CH2]CCC`, with “inactive”; and `C=CC(=O)[O][Sn]([CH2]CCC)([CH2]CCC)[CH2]CCC`, with “inactive”.

Regarding `O=S(=O)(Oc1ccc(Cl)cc1)c1ccc(Cl)cc1`, the compound was classed as inactive. Then `c1csc(-c2ccc(-c3cccs3)s2)c1`, with “inactive”.
